The text below walks through data of PMC7862700, “An all-to-all approach to the identification of sequence-specific readers for epigenetic DNA modifications on cytosine”.

What all share (experiment): DAPPL (digital affinity profiling via proximity ligation, sequencing); 10 mM Tris-HCl pH 7.5, 50 mM NaCl, 1 mM DTT, 4% glycerol, room temperature, 30 min; GST-TFs on glutathione beads, 16-mer random dsDNA library, 0.1% formaldehyde crosslink after washing; high values mean tight binding
One test concerns the target T1, FLI1 (Homo sapiens, UniProt Q01543 1-452).
T1 sequence: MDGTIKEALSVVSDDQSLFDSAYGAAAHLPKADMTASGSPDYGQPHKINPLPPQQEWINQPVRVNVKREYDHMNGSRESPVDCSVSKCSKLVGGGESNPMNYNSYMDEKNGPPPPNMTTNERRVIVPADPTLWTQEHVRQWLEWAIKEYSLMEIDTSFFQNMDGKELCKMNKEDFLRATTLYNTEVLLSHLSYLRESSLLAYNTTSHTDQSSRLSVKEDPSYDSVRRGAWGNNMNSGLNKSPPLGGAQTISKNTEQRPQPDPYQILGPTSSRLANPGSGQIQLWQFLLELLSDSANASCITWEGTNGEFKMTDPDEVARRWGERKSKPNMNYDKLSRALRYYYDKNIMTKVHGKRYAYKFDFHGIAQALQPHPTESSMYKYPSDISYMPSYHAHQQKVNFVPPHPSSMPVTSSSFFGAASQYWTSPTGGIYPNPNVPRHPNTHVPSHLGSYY
Particulars: protein: recombinant; tags: N-terminal GST; dsDNA, one strand shown. The method in brief: (§1)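 Beads coated with glutathione captured GST-fused human transcription factors that had been expressed in yeast, and the factors were then given DNA barcodes and pooled with a tag-only sample. The pools were incubated with 200 nmole of a random double-stranded 16-mer DNA library in Tris/NaCl/DTT/glycerol buffer for 30 min at room temperature, washed, crosslinked with 0.1% formaldehyde and proximity-ligated with BsaI/T4 ligase at 37 °C for 1 h. PCR amplification and Illumina NextSeq500 sequencing came last. Binding signal is each hexamer's read frequency for a factor divided by its frequency for the tag-only sample.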

For the next test, the target named is T2, ELK1 (Homo sapiens, UniProt P19419 1-428).
T2 sequence: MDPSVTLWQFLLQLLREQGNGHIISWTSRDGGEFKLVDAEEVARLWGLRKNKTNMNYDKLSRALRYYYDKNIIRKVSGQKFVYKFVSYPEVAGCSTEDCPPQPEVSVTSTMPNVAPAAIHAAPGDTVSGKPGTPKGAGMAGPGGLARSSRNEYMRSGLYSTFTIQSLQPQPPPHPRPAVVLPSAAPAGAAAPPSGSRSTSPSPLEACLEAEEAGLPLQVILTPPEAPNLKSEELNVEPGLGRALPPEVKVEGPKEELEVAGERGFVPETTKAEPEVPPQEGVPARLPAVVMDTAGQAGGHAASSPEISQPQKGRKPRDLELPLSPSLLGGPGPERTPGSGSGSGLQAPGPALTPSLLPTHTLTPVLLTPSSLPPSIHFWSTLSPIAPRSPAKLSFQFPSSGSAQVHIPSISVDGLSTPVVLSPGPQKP
To be noted: protein: recombinant; tags: N-terminal GST; dsDNA, one strand shown. The essentials:
as §1

The next test concerns the target T3, GABPA (Homo sapiens, UniProt Q06546 1-454).
T3 sequence: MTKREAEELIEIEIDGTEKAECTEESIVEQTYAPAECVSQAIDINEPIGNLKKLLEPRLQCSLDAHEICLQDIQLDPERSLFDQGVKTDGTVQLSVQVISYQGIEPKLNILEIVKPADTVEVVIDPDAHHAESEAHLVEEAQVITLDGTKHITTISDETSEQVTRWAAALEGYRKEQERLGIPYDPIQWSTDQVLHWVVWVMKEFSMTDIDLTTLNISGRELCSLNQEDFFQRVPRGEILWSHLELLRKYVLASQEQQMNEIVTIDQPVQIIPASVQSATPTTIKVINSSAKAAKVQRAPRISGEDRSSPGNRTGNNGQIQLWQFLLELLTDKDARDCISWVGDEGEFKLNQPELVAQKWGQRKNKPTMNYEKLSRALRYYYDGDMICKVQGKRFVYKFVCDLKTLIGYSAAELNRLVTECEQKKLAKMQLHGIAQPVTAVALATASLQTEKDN
Particulars: protein: recombinant; tags: N-terminal GST; dsDNA, one strand shown. The essentials: as §1

A further test has as its target T4, ERG (Homo sapiens, UniProt P11308 1-479).
T4 sequence: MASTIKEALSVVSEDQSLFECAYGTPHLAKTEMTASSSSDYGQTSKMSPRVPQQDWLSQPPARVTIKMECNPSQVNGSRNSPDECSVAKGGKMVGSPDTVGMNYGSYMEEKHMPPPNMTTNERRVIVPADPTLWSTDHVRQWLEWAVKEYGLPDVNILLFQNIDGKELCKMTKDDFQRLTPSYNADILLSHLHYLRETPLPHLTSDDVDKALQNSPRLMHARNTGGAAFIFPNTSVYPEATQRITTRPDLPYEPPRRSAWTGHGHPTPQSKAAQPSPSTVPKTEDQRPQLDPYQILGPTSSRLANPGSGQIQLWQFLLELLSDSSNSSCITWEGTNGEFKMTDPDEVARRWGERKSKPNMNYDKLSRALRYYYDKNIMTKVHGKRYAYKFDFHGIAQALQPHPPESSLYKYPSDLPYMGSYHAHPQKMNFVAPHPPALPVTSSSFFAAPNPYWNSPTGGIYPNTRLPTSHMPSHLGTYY
To be noted: protein: recombinant; tags: N-terminal GST; dsDNA, one strand shown. The method in brief:
as §1

A further test addresses ELF1 (Homo sapiens, UniProt P32519 1-619). To be noted: protein: recombinant; tags: N-terminal GST; dsDNA, one strand shown. The essentials:
as §1

A further test has as its target SPI1 (Homo sapiens, UniProt P17947 1-270). Particulars: protein: recombinant; tags: N-terminal GST; dsDNA, one strand shown. The essentials: as §1
The target of the next test is SPIB (Homo sapiens, UniProt Q01892 1-262). To be noted: protein: recombinant; tags: N-terminal GST; dsDNA, one strand shown. The method in brief:
as §1

The next test deals with T5, ELK3 (Homo sapiens, UniProt P41970 1-407).
T5 sequence: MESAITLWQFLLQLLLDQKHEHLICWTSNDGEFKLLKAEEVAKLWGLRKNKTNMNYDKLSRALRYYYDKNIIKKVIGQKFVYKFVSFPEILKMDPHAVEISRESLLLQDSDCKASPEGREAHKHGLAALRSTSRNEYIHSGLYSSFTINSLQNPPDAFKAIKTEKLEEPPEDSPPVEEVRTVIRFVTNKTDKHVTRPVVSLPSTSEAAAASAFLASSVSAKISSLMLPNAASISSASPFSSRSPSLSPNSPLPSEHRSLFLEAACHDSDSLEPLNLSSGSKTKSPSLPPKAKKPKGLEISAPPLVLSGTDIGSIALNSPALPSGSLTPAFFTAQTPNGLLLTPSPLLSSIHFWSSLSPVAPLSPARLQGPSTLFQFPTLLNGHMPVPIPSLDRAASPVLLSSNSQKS
Particulars: protein: recombinant; tags: N-terminal GST; dsDNA, one strand shown. The essentials: as §1

Another test has as its target T6, FEV (Homo sapiens, UniProt Q99581 1-238).
T6 sequence: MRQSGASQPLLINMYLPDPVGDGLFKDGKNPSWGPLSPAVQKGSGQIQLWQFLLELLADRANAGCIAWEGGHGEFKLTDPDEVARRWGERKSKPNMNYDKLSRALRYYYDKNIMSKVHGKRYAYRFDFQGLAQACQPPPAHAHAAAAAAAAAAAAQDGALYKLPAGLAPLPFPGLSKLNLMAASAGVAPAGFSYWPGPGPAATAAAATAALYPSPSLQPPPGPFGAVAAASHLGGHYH
To be noted: protein: recombinant; tags: N-terminal GST; dsDNA, one strand shown. The method in brief: as §1

The next test addresses ETV5 (Homo sapiens, UniProt P41161 1-510). To be noted: protein: recombinant; tags: N-terminal GST; dsDNA, one strand shown. The essentials:
as §1

The next test has as its target HSF1 (Homo sapiens, UniProt Q00613 1-529). To be noted: protein: recombinant; tags: N-terminal GST; chain copies: 3; dsDNA, one strand shown. The essentials: as §1
For a further test, the target named is T7, SPIC (Homo sapiens, UniProt Q8N5J4 1-248).
T7 sequence: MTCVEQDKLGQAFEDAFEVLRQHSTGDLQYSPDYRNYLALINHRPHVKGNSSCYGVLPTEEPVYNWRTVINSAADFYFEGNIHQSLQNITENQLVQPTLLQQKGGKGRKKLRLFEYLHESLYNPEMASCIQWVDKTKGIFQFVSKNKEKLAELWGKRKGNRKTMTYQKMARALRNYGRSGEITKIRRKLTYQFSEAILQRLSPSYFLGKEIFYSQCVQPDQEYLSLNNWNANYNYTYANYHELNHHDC
To be noted: protein: recombinant; tags: N-terminal GST; dsDNA, one strand shown. The essentials:
as §1

The target in the next test is ELF4 (Homo sapiens, UniProt Q99607 1-663). To be noted: protein: recombinant; tags: N-terminal GST; dsDNA, one strand shown. The method in brief:
as §1

Another test has as its target T8, ELK4 (Homo sapiens, UniProt P28324-2 1-405).
T8 sequence: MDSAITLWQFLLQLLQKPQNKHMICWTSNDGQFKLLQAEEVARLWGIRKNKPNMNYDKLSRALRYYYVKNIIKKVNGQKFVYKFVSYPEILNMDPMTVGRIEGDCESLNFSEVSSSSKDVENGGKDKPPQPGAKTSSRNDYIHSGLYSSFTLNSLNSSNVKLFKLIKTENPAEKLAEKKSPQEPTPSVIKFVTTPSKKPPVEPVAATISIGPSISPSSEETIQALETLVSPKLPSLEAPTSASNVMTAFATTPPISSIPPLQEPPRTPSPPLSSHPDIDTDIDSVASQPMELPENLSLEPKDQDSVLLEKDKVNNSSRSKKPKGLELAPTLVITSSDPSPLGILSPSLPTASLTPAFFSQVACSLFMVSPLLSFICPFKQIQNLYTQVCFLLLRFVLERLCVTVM
To be noted: protein: recombinant; tags: N-terminal GST; dsDNA, one strand shown. The essentials: as §1

In another test the target is T9, ELF3 (Homo sapiens, UniProt P78545 1-371).
T9 sequence: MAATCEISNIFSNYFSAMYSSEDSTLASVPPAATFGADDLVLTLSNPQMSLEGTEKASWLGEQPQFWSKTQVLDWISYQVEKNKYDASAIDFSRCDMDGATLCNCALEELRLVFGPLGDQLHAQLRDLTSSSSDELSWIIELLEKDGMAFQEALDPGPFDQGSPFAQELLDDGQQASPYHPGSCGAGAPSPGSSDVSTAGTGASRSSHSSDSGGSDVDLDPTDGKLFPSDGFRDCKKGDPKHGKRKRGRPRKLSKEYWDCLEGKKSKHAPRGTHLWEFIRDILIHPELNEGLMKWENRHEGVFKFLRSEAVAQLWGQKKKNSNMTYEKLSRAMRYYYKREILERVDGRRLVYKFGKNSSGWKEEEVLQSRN
Particulars: protein: recombinant; tags: N-terminal GST; dsDNA, one strand shown. The essentials: as §1

Another test addresses T10, EHF (Homo sapiens, UniProt Q9NZC4 1-300).
T10 sequence: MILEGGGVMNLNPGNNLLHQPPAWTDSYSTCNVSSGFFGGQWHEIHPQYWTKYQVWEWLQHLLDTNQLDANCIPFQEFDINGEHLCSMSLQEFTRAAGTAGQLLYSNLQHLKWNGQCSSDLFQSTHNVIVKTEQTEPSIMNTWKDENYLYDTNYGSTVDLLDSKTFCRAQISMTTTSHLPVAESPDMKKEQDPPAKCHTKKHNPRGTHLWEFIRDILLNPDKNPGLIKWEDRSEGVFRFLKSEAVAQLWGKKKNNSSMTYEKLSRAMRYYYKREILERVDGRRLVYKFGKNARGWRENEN
To be noted: protein: recombinant; tags: N-terminal GST; dsDNA, one strand shown. The essentials: as §1

For a further test, the target named is CRX (Homo sapiens, UniProt O43186 1-299). To be noted: protein: recombinant; tags: N-terminal GST; dsDNA, one strand shown. The essentials:
as §1

The next test has as its target ETV1 (Homo sapiens, UniProt P50549 1-477). To be noted: protein: recombinant; tags: N-terminal GST; dsDNA, one strand shown. The method in brief: as §1

Chain of ETV5 (P41161 whole entry): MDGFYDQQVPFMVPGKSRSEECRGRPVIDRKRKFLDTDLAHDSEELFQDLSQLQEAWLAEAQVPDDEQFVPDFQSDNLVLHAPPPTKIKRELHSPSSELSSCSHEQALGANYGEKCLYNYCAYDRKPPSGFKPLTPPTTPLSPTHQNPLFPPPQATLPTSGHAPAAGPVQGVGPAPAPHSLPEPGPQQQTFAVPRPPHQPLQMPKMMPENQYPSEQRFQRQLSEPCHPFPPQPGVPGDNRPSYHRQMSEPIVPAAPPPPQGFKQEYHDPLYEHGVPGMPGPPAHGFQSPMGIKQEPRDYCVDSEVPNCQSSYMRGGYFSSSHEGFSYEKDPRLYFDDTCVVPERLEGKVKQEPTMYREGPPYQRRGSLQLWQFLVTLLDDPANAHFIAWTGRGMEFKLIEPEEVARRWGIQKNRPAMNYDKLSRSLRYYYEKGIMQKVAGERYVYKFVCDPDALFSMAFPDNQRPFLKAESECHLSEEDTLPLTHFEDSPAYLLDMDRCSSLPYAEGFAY
Chain of ELF1 (P32519 whole entry): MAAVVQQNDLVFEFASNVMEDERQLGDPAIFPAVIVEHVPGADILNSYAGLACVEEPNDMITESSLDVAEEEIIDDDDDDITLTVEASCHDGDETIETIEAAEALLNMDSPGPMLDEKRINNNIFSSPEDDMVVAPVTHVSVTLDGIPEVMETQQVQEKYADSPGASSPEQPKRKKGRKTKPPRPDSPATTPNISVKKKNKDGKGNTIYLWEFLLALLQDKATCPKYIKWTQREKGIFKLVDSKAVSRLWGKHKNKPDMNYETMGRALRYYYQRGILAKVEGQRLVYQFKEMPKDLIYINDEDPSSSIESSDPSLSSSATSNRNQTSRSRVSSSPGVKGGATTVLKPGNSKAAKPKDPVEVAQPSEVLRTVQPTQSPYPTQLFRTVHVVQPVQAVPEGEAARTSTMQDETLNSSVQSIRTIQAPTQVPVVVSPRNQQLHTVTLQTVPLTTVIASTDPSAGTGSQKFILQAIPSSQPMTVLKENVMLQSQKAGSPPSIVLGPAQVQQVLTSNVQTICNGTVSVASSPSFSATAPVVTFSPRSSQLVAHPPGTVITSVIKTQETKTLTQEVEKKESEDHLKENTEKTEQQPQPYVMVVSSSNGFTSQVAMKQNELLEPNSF
Chain of HSF1 (Q00613 whole entry): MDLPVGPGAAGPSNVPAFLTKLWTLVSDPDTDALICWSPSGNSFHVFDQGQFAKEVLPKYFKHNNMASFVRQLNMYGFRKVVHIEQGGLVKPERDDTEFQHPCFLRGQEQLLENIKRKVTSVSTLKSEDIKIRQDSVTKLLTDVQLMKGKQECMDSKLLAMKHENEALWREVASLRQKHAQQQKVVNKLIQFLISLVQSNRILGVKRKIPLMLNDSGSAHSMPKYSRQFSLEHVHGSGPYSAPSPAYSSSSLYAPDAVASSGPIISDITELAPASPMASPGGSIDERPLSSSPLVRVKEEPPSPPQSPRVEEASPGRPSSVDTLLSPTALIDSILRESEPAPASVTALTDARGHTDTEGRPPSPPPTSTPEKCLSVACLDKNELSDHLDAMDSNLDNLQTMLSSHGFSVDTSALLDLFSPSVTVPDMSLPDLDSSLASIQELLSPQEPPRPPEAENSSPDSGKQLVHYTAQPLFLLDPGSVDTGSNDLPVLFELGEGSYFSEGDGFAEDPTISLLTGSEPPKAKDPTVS
Chain of ELF4 (Q99607 whole entry): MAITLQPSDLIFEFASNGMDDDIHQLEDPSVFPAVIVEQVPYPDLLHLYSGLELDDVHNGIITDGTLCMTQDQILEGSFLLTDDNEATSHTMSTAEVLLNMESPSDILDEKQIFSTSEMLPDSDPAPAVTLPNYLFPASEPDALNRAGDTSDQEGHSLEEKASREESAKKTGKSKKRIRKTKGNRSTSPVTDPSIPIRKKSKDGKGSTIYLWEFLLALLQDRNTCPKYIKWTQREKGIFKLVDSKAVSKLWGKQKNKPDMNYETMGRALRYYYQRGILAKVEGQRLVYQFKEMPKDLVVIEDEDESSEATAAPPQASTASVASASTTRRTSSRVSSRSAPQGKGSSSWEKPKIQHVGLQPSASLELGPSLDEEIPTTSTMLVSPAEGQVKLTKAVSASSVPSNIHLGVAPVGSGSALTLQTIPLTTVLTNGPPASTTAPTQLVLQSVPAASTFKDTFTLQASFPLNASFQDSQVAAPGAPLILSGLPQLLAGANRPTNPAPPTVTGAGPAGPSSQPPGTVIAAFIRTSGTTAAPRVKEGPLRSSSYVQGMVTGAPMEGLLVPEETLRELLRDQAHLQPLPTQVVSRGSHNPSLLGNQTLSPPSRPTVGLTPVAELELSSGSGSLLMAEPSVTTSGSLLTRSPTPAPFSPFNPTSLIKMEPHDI
Chain of SPIB (Q01892 whole entry): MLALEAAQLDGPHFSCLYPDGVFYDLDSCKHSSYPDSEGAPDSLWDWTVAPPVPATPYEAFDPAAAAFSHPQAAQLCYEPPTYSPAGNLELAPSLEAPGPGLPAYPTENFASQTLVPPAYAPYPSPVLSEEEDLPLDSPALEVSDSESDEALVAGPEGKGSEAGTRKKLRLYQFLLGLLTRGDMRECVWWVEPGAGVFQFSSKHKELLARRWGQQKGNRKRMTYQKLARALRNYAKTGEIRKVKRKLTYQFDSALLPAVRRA
Chain of ETV1 (P50549 whole entry): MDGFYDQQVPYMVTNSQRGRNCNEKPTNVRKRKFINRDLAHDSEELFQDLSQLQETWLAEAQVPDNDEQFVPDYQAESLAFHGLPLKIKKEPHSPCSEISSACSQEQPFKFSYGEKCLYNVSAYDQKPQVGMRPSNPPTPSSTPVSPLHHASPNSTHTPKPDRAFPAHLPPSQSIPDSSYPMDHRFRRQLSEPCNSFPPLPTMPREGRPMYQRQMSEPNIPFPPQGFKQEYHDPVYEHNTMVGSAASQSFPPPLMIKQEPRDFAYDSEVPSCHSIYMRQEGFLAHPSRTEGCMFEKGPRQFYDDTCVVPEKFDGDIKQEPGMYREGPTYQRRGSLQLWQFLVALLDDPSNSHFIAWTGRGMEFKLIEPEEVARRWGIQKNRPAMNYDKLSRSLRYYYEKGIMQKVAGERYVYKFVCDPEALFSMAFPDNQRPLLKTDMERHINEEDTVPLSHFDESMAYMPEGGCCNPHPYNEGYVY
Chain of CRX (O43186 whole entry): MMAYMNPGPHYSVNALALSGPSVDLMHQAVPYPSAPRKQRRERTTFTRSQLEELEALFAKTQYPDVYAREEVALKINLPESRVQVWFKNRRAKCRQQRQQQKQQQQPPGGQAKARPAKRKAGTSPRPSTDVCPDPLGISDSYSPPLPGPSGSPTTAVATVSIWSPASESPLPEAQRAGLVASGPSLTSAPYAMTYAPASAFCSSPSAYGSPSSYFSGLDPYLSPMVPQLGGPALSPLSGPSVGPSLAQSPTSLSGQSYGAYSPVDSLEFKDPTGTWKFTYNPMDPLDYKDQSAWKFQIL

With AACCCA, the binding signal with FLI1 was 1.05 fold enrichment (6-mer frequency, TF over GST control); with ELK1 it was 1.03 fold enrichment (6-mer frequency, TF over GST control); in the test with GABPA, 1.02 fold enrichment (6-mer frequency, TF over GST control); in the test with ERG, 1.06 fold enrichment (6-mer frequency, TF over GST control); with ELF1, 1.06 fold enrichment (6-mer frequency, TF over GST control); with SPI1 it was 1 fold enrichment (6-mer frequency, TF over GST control). Also, the binding signal with SPIB is 1 fold enrichment (6-mer frequency, TF over GST control); with ELK3, 1.1 fold enrichment (6-mer frequency, TF over GST control); with FEV, 1.03 fold enrichment (6-mer frequency, TF over GST control); with ETV5, 1.05 fold enrichment (6-mer frequency, TF over GST control); with HSF1, 1 fold enrichment (6-mer frequency, TF over GST control); with SPIC, 1.1 fold enrichment (6-mer frequency, TF over GST control). For the same sequence, the binding signal with ELF4 is 1.1 fold enrichment (6-mer frequency, TF over GST control); with ELK4, 1.08 fold enrichment (6-mer frequency, TF over GST control); in the test with ELF3 it was 1.04 fold enrichment (6-mer frequency, TF over GST control).
For the sequence TAGCGA, the binding signal in the test with FLI1 was 1.1 fold enrichment (6-mer frequency, TF over GST control); in the test with ELK1, 1.01 fold enrichment (6-mer frequency, TF over GST control); in the test with GABPA, 1.18 fold enrichment (6-mer frequency, TF over GST control); with ELF1 it was 1.03 fold enrichment (6-mer frequency, TF over GST control); in the test with EHF, 1.03 fold enrichment (6-mer frequency, TF over GST control); in the test with ELK3, 1.08 fold enrichment (6-mer frequency, TF over GST control). Besides, the binding signal is 1.08 fold enrichment (6-mer frequency, TF over GST control) with ETV5; 1.22 fold enrichment (6-mer frequency, TF over GST control) with HSF1; 1.08 fold enrichment (6-mer frequency, TF over GST control) in the test with SPIC; 1.04 fold enrichment (6-mer frequency, TF over GST control) with ELF4; 1.05 fold enrichment (6-mer frequency, TF over GST control) in the test with ELK4; 1.2 fold enrichment (6-mer frequency, TF over GST control) with ELF3. The binding signal is 1.24 fold enrichment (6-mer frequency, TF over GST control) in the test with CRX and 1.07 fold enrichment (6-mer frequency, TF over GST control) in the test with ETV1.
